From PubChem BioAssay
A number with no mark means an inactive call. Active and inactive are the calls of the source.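 How the source made its calls: active means viability at or under a set limit in both replicates, limit being median viability minus 3 SD (cut at about 48% in these data, passing the limit was not always enough); inconclusive means at or under the limit in just one replicate; inactive means at or above the limit in both replicates.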

Assay: H69AR cell proliferation blockers – human, duplicate replicates, primary screen (AID 580);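 further: 100% = mean luminescence of untreated wells and 0% = no signal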
Conditions: H69AR lung tumor cells viability, ATP luminescence, 72 h; at 10 µM; active compounds read low

Point of comparison: `COc1ccc(OC)c(CNC(=O)CCN2C(=O)COc3ccccc32)c1`, viability 91.8%. Against it:
- Cc1ccc(C(=O)CSc2nnc(CNc3ccc(C)cc3C)o2)cc1 — lower, 81.2%
- CCn1c(SCc2cccc(C(F)(F)F)c2)nnc1-c1ccco1 — lower, 90.1%
- O=C(CC1CCCCC1)NCc1ccccn1 — higher, 95.8%
- c1ccc(-c2nn3nnnc3c3ccccc23)cc1 — lower, 90.8%
- CN=C(Nc1ccc2c(c1)OCO2)SC1CC(=O)N(c2ccccc2)C1=O (stereo not given) — lower, 82.3%
- O=C1c2ccccc2C(=O)N1CCCCN1CCN(CCCCN2C(=O)c3ccccc3C2=O)CC1 — higher, 97.5%
- Cc1cccc(-n2ncc(C#N)c2N)c1 — higher, 104%
- Cc1cc(NC(=O)COc2ncnc3sc(C)c(C)c23)no1 — lower, 89.8%
- O=C(CN1C(=O)CCS(=O)(=O)c2ccccc21)NCc1ccc(F)cc1 — higher, 98.4%
- C=CCSc1n[nH]c(-c2ccc(OC)cc2)n1 — lower, 90.3%
- COc1ccc(N2CCN(C(=O)CN3C(=O)C4CC=CCC4C3=O)CC2)cc1 (stereo not given) — higher, 94.6%
- CSC1CCCCC1(O)CSc1nc2c(cc1C#N)CCCC2 (stereo not given) — higher, 92.6%
- O=C(CCCCn1c(=O)[nH]c2ccsc2c1=O)NCc1cccnc1 — higher, 99.1%
- CCc1nnc(NC(=O)OCc2ccccc2)s1 — higher, 102%
- O=C(CP(=O)(c1ccccc1)c1ccccc1)N1CCCCC1 — higher, 106%
- Cc1nc(NC2=NCN(CCc3ccccc3)CN2)nc2c(C)cccc12 — lower, 78%
- O=C(c1ccc(CNS(=O)(=O)c2cccc(C(F)(F)F)c2)cc1)N1CCOCC1 — higher, 92.9%
- CCNc1oc(COc2ccccc2F)nc1C#N — higher, 100%
- CC1CC(C)CN(CCCNC(=O)c2ccc3c(c2)NC(=O)C(N2CCCCC2)S3)C1 (stereo not given) — lower, 87.8%
- CS(=O)(=O)N(CC(=O)NC1CC1)c1cccc(F)c1 — lower, 90%
- O=C(CCCNS(=O)(=O)c1ccccc1)NCc1ccco1 — higher, 99.3%
- CCOC(=O)CSC1=Nc2ccccc2C2=NC(CC(=O)NCc3cccs3)C(=O)N12 (stereo not given) — lower, 91.7%
- Cc1ccc(-c2nnn(CC(=O)N(CC(=O)NCC3CCCO3)c3ccccc3)n2)o1 (stereo not given) — lower, 90.9%
- O=C(c1ccncc1)N1CCN(C(=O)c2cccs2)CC1 — higher, 94.6%
- CC(=O)CC(=O)Nc1ccccc1NC(C)=O — higher, 101%
- O=C(O)C1CC=CCC1C(=O)Nc1cccc(C(=O)N2CCCCC2)c1 (stereo not given) — higher, 91.9%
- Cn1c(COc2ccccc2)nnc1SCC(=O)Nc1ccc(N2CCOCC2)c(Cl)c1 — higher, 94.4%
- Nn1cnnc1SCC(=O)Nc1ccc2c(c1)OCCO2 — higher, 97.1%
- N#Cc1nc(COc2ccccc2)oc1NCCN1CCOCC1 — higher, 107%
- CSc1nnc(-c2cnccn2)n1C — lower, 90.7%
- Cc1ccc(OCc2nnc(SCC(=O)N3CCOCC3)n2C)cc1 — higher, 106%
- Cc1[nH]nc2c1C1(CCN(C(=O)c3ccccc3)CC1)C(C#N)=C(N)O2 — higher, 98.7%
- COc1ccc(S(=O)(=O)NC(CC(=O)NCc2ccco2)c2ccco2)cc1 (stereo not given) — higher, 103%
- COc1ccc(C(=O)N2CCOCC2)cc1Br — higher, 101%
- Cn1c(=O)c2ccccc2n(Cc2ccccc2F)c1=O — lower, 85.2%
- CN(C)C(=O)C12CCC(C)(c3nc4ccccc4nc31)C2(C)C (stereo not given) — lower, 88.8%
- CC1(C)NC(=O)N(CCOc2cccc(Cl)c2Cl)C1=O — higher, 102%
- Cc1nn(Cc2ccccc2)c(C)c1NC(=O)CCC(=O)O — lower, 89.4%

In the case of `C#CCN1C(=O)C(O)(CC(=O)c2cc(OC)ccc2OC)c2ccccc21` (stereo not given), the viability is reported as 38.7% (active).
